Data reported in PubChem BioAssay AID652062 (Broad Institute, 2013).
Out of some 1,400 compounds screened, about 1,100 (79%) were called active.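 Rule for the calls: active = fitted half-maximal concentration of a falling signal no higher than twice the top valid dose in every test run; inconclusive = runs disagree, or flat partial inhibition, or poor fit; inactive = every run inactive: flat, wrong direction, or potency beyond limit.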 So high a share suggests a set chosen from earlier hits. Not all results are given here. Entries with a potency or affinity are not part of this list.

Assay: inhibitors of clade B AD8 Env fusion, dose response, cell-based, cherry-pick (AID 652062)
Conditions: HeLa-AD8 Env / CEM-CCR5 cell fusion, luciferase; at 35 µM (top of the series) unless noted

Compound | activity change, negative = inhibition
CCOc1ccc(NC2c3ccccc3C(=O)N2Cc2ccco2)cc1 (centres undefined) | 51.2%
CCN(CC)S(=O)(=O)c1ccc(NC2c3ccccc3C(=O)N2Cc2ccc3c(c2)OCO3)cc1 (centres undefined) | -25.4%
O=C(Nc1cccc(F)c1)c1cc(S(=O)(=O)N2CCC(C(=O)O)CC2)ccc1F | 43.8%
O=C(Nc1ccc(Cl)cc1)C1CCCN(C2=NS(=O)(=O)c3ccccc32)C1 (centres undefined) | -27% [at 16 µM]
C[C@H](CO)N1C[C@H](C)[C@@H](CN(C)C(=O)Nc2cccc3ccccc23)OCCCC[C@H](C)Oc2ccc(N(C)C)cc2C1=O | -37.4%
Cc1noc(C)c1NC(=O)N(C)C[C@H]1OCCCC[C@H](C)Oc2ccc(NC(=O)c3ccccc3)cc2C(=O)N([C@H](C)CO)C[C@@H]1C | 107%
O=C(N/N=C/c1ccc(-n2ccnc2)cc1)c1cccs1 | 91.2%
Clc1ccc2c(c1)C1=C(C(c3ccncc3)O2)C(c2ccc(Br)cc2)n2ncnc2N1 (centres undefined) | 285% [at 16 µM]
NC(Cc1ccc(F)cc1)c1csc(Nc2ccc(C(F)(F)F)cn2)n1 (centres undefined) | -26.6% [at 16 µM]
Cc1cccc(/C=N\Nc2cn[nH]c(=O)c2Cl)c1 | 183%
COc1ccc(CCN2C(=O)c3[nH]nc(-c4ccccc4O)c3C2c2cccc(O)c2)cc1OC (centres undefined) | 4.61%
COc1ccc(OC)c(CN2C(=O)c3ccccc3C2c2nnnn2-c2c(C)cccc2C)c1 (centres undefined) | -4.67%
CN(C(=O)c1cccc(NC(=O)Cc2cccc(NC(=O)C3CCCN(C(=O)C4CCC4)C3)c2)c1)C1CCC1 (centres undefined) | 49.5%
COc1ccc(-c2nnc(Nc3nc4c(OC)cccc4s3)o2)cc1 | -27.2%
O=C(Nc1cccc(F)c1)N[C@@H]1CC[C@H](CCNS(=O)(=O)c2cccc(Cl)c2)O[C@H]1CO | 101%
O=C(CCN1CCCCC1)N[C@@H]1CC[C@@H](CCn2cc(-c3ccccc3)nn2)O[C@@H]1CO | -17.1%
O=C(Cc1ccncc1)N[C@H]1CC[C@@H](CCn2cc(-c3ccccc3F)nn2)O[C@@H]1CO | -16.3%
O=C(CCN1CCCCC1)N[C@H]1CC[C@H](CCn2cc(-c3ccccc3)nn2)O[C@@H]1CO | -27.5%
COc1ccccc1S(=O)(=O)n1cc(Cc2ccccc2)c(N)n1 | -17%
O=C(C[C@@H]1CC[C@@H](NC(=O)c2ccncc2)[C@H](CO)O1)NCCc1ccncc1 | 38.7%
COc1ccc(Nc2cc(C)nc(NCc3ccccc3)n2)cc1 | -69.2%
C[C@@H]1CN([C@H](C)CO)C(=O)c2cccc(NC(=O)c3ccncc3)c2O[C@@H]1CN(C)Cc1ccc(C(=O)O)cc1 | 3.82%
C[C@@H]1CN([C@@H](C)CO)C(=O)c2cccc(NC(=O)c3ccc(-c4nccs4)cc3)c2O[C@H]1CN(C)CC1CC1 | 28.5%
C[C@@H]1CN([C@@H](C)CO)C(=O)c2cccc(NC(=O)c3cnccn3)c2O[C@H]1CN(C)Cc1ccc(Cl)c(Cl)c1 | 142% [at 16 µM]
